We go through nine molecules from PubChem BioAssay (NCI).

Experiment in all cases: NCI-60 one-dose screen, 48 h (100 = growth as untreated, 0 = no growth, -100 = all killed)
Experiment [1] deals with HT29 colon. The following applies: 10 µM unless noted.
In experiment [2] the test system is SNB-75 CNS. Particulars: 10 µM unless noted.
Experiment [3] relates to SNB-19 CNS. Particulars: 10 µM unless noted.
Experiment [4] relates to U251 CNS. Particulars: 10 µM unless noted.
The subject of experiment [5] is PC-3 prostate. Particulars: 10 µM unless noted.
For experiment [6], the system named is SK-MEL-5 melanoma. The following applies: 10 µM unless noted.
The test system of experiment [7] is UACC-62 melanoma. The following applies: 10 µM unless noted.
For experiment [8], the system named is LOX IMVI melanoma. The following applies: 10 µM unless noted.
Experiment [9] has as its system SK-MEL-28 melanoma. The following applies: 10 µM unless noted.
The subject of experiment [10] is EKVX NSCLC. The following applies: 10 µM unless noted.
In experiment [11] the test system is UO-31 renal. The following applies: 10 µM unless noted.
For experiment [12], the system named is TK-10 renal. Particulars: 10 µM unless noted.
The test system of experiment [13] is ACHN renal. The following applies: 10 µM unless noted.
The test system of experiment [14] is CAKI-1 renal. The following applies: 10 µM.
Experiment [15] has as its system CCRF-CEM leukemia. The following applies: 10 µM unless noted.
In experiment [16] the test system is SK-MEL-2 melanoma. Particulars: 10 µM unless noted.
The test system of experiment [17] is SN12C renal. The following applies: 10 µM unless noted.
Experiment [18] relates to MOLT-4 leukemia. The following applies: 10 µM unless noted.
In experiment [19] the test system is A498 renal. The following applies: 10 µM unless noted.

Compounds without any hit were thinned out: in the full panel of roughly 83,000, 20% have a hit.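 Plates (96-well) were seeded with cells, treated with compound at one concentration, and incubated for 48 hours before percent growth was determined.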 Unmarked numbers belong to inactive results. Calls of active or inactive are those of the source. Rule for the calls: active = growth percent below 10; inactive = the rest.

As for `N#Cc1ccc(S(=O)(=O)Nc2ccc(-c3cnc(N)[nH]3)cc2)cc1`, the growth in experiment [1] was 98.5%; in [2] it was 106%; in experiment [3], 94.1%; in experiment [4] it was 98.3%; in experiment [5] it was 99%; in [6], 100%. Moreover, the growth in experiment [7] was 92.4%; in experiment [8], 97.9%; in experiment [9], 97.1%; in experiment [10] it was 105%; in experiment [11] it was 89.7%; in [12], 98.6%. For the same molecule, the growth in experiment [13] was 99.7%; in [14], 92.3%; in experiment [15], 98.2%.

As to `CCCCCCNC(=O)Oc1ccc(/C(=C(\C)c2ccc(OC)cc2)c2ccc(OCCN(C)C)cc2)cc1`, the growth was 15.8% in [1]; 77.2% in experiment [2]; 74.9% in experiment [3]; 58.8% in [4]; 66.2% in experiment [5]; 69.9% in [6]. Moreover, the growth was -48.5% (active) in experiment [8]; 76.2% in [9]; 99.8% in [16]; 75% in experiment [10]; 78.8% in [17]; 52.1% in [11]. Moreover, the growth in [12] is 107%; in experiment [13], 88.3%; in [14], 82.9%; in experiment [15] it was 67.3%; in [18], 44.5%.

`O=C(N/N=C\c1ccc(Cl)cc1)c1ccc2nc(-c3ccc(Br)cc3)[nH]c2c1`: the growth in experiment [1] was -52% (active); in [3], 5.18% (active); in experiment [4] it was -70.6% (active); in experiment [5], -23.7% (active); in experiment [6], 22.2%; in [7], 8.2% (active). Also, the growth in experiment [8] is -80.5% (active); in experiment [9], -14.7% (active); in experiment [16], 82.7%; in experiment [10], 0.288% (active); in experiment [17], -14.6% (active); in [11] it was 15.9%. Further, the growth in experiment [12] is -26.8% (active); in [13], -12.6% (active); in [14], -17.8% (active); in [19], 65.4%; in [15] it was 26.3%; in experiment [18], 11.6%.

Take `O=S(=O)(Nc1ccc(-n2cnc3cc(-c4ccc(O)cc4)ccc32)cc1)C1CC1`: the growth in [1] was 98.9%; in experiment [2], 51.3%; in experiment [3], 83.6%; in experiment [4], 74.6%; in [5] it was 83.4%; in experiment [6] it was 88%. Further, the growth was 73.8% in experiment [7]; 116% in experiment [8]; 95% in experiment [16]; 101% in experiment [10]; 88.3% in experiment [17]; 55.6% in [11]. Also, the growth in experiment [12] was 111%; in experiment [13], 78.1%; in experiment [14], 66.3%; in experiment [19] it was 66%; in experiment [15], 79.4%; in experiment [18], 72%.

With `O=C(NNc1nc2cc(F)c(F)cc2n2cccc12)c1ccncn1`, the growth in experiment [1] is 27.3%; in experiment [2], -6.38% (active); in [3] it was 27.5%; in experiment [4], 17.9%; in experiment [5] it was 33.2%; in experiment [6] it was -19.4% (active). For the same molecule, the growth is 19% in [7]; 29.4% in experiment [9]; 29.8% in [16]; 12.2% in experiment [10]; 26.2% in [17]; 20.7% in experiment [11]. Further, the growth is 14.1% in experiment [13]; 17.2% in experiment [14]; 46.5% in experiment [19]; 7.72% (active) in experiment [15]; 8.93% (active) in [18].

For `C=CCn1c(SCC(=O)Nc2cccc(C(=O)/C=C/c3cccc([N+](=O)[O-])c3)c2)nc2ccccc2c1=O`, the growth was 94.9% in experiment [1]; 85.5% in [2]; 90.2% in experiment [3]; 87.9% in experiment [4]; 87.4% in [5]; 98.6% in [6]. In addition, the growth is 77.2% in experiment [7]; 72.8% in [8]; 95.4% in [9]; 96% in experiment [10]; 98.3% in experiment [17]; 79% in [11]. For the same molecule, the growth in experiment [12] is 98.4%; in experiment [13], 96.5%; in experiment [14], 81.2%; in experiment [19], 81.1%; in experiment [15], 94.5%.

Take `COc1cc2c3c(n(CCCNC4CCC4)c(=O)c2cc1OC)-c1cc2c(cc1C3=O)OCO2`: the growth in [1] is -64.1% (active); in [2], -67% (active); in experiment [3], -25.2% (active); in [4], -88.9% (active); in experiment [5], -78.7% (active); in experiment [6] it was 76.8%. Besides, the growth in experiment [7] was 59.1%; in [8], -72.8% (active); in experiment [9] it was 86.7%; in [10], -38.4% (active); in experiment [17] it was -48.9% (active); in experiment [11], -70.9% (active). In addition, the growth in experiment [12] is 98.8%; in [13], -89.7% (active); in [14] it was -82.2% (active); in [15] it was -6.07% (active).

On to `CN1CCN(c2ccc3c(c2)nc(NNC(=O)c2ccncn2)c2cccn23)CC1`, for which the growth was 32.7% in [1]; 61.9% in experiment [2]; 35.1% in experiment [3]; 34% in [4]; 46.5% in [5]; 13.7% in experiment [6]. Besides, the growth in [7] was 22.2%; in experiment [8], 11.4%; in [9] it was 28.3%; in [16], 31.5%; in [10] it was 22.4%; in [17], 29.1%. Moreover, the growth in experiment [11] was 13%; in experiment [12], 43.1%; in experiment [13], 12.5%; in [14], 6.41% (active); in [15], 15.3%; in [18] it was 10.4%.

`O=C1Nc2ccc(Br)cc2/C1=N\c1nnc(-c2ccc(Cl)cc2)o1`: the growth in experiment [1] was 32.5%; in experiment [2], 46.8%; in [3], 72%; in experiment [4], 60.5%; in experiment [5], 80.1%; in experiment [6] it was 77.2%. Moreover, the growth in [7] is 60.1%; in [9] it was 70.8%; in experiment [16], 87.6%; in [10], 72.5%; in experiment [17], 85.7%; in [11], 62.3%. Further, the growth in [12] is 187%; in experiment [13], 74.9%; in experiment [14], 59%; in [19], 69.4%; in experiment [15], 35.7%; in experiment [18], 36.6%.
